Pf Dd2 growth = blocks in vitro growth of P. falciparum Dd2; hit rate 4.3% among 120,000; Potency, µM (top dose mostly 28.9 µM), usual class: inhibitors; AID 1347417; P. falciparum Dd2 growth, SYBR Green, 72 h; active means well fitted inhibition curve with a large enough effect; further: nearly all actives have a fitted effect of over 65% in size
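Readout: SYBR Green fluorescence, 485 nm excitation, 535 nm emission, after ~16 h lysis at 37C. Before that, Dd2-infected red cells (2.5% hematocrit) grew 72 h with compound, 29 uM top final concentration.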
Large screens that a line does not name were inactive. This is one part of a sample in which hits are shown more often than they occur.

COCCN1CCCCCC(O)c2cc(C(=O)NCC3CC3)ccc21 (centres undefined)	none
CC(C)CCNC(=O)c1nn(C)c2c1CSc1ccccc1-2	none
COc1ccc(-c2csc(=Nc3ccccc3)n2CCO)cc1F	none
N#Cc1ccccc1CN1CCc2nc(N3CCOCC3)[nH]c(=O)c2CC1	none
Cc1ccc(C)c(C(=O)CSc2nc3cc(C(=O)NC4CCCC4)ccc3c(=O)n2CC2CCCO2)c1 (centres undefined)	Pf Dd2 growth 10µM
Cc1cc2cc(-c3c(C)noc3C)nc(N3CCCC3)c2o1	none
N#Cc1cccc(CN2CCCOCCNC(=O)CC2)c1	none
COCc1cc(=O)n(CC(=O)Nc2ccc(F)c(Cl)c2)c(N2CCOCC2)n1	none
CC(=O)N[C@@H]1CCNC[C@@H]1c1nc(-c2ccccc2)no1	none
COc1ccc(C[C@H](NC(=O)C2=C[C@@H](NC(=O)c3ccccc3Br)[C@@H](O)[C@H](O)C2)C(N)=O)cc1	none
COc1ccc(C(=O)N2CCCC(n3cc(-c4nc(C(C)C)no4)nn3)C2)cc1 (centres undefined)	Pf Dd2 growth 12.6µM
O=C(c1cc(F)ccc1F)N1CCC2(CC1)NC(=O)N(Cc1ccc(F)cc1)C2=O	none
Cc1ccc(CN2CCc3nc(N4CCOCC4)[nH]c(=O)c3CC2)cc1C	none
COc1cccc(-c2ncc3c(n2)OCCN(Cc2ccccc2)C3=O)c1	none
Cc1oc(-c2cccc(Cl)c2)nc1CN1CCOCC1	none
Cc1ccc(C(=O)N2CCC3(C2)C(=O)Nc2ccccc23)cc1 (centres undefined)	none
CCOC(=O)c1c(C)[nH]c(C)c1S(=O)(=O)N1CCCC(C(=O)N2CCN(c3cc(C)ccc3C)CC2)C1 (centres undefined)	Pf Dd2 growth 1.3µM
CNC(C)c1ccccc1OC (centres undefined)	none
CC(C)(C)OC(=O)N1CCC(c2c(C(=O)NC3CCCCC3)cnn2-c2cccc(Cl)c2)CC1	Pf Dd2 growth 8.9µM
COCCCNC(=O)C(NC(=O)C1CC1)C1CCN(C(=O)c2ccccc2)CC1 (centres undefined)	none
Cc1ccc2nc(-c3cccnc3)c(Nc3ccc(C(C)C)cc3)n2c1	none
O=C(CC1CCOC2(CCN(S(=O)(=O)c3ccccc3)CC2)C1)NC1CC1 (centres undefined)	none
Cc1cccc(Cn2c(SCc3ccc(C(=O)NCCc4ccccc4)cc3)nc3ccncc32)c1	Pf Dd2 growth 3.2µM
COc1ccccc1NC(=O)N1CCCC1c1nncn1C1CCCC1 (centres undefined)	none
CCn1c(CN2CCC(C)CC2)nc2cc(NC(=O)c3ccc([N+](=O)[O-])cc3)ccc21	none
COCCOCc1nc(C2CCN(C(=O)Nc3cccc(Cl)c3)CC2)no1	none
CC1(c2ccccc2)CCCN(C(=O)c2ccnc(-n3cnnc3)c2)C1 (centres undefined)	none
COc1ccc(Cl)cc1-n1nc(C2CC2)nc1C(C)Cn1cncn1 (centres undefined)	none
CCc1ccc2oc(-c3cccc(NC(=O)COc4ccccc4Cl)c3)nc2c1	none
CN(C)c1nc2c(c(=O)[nH]1)CCN(Cc1ccc(Br)cc1)CC2	Pf Dd2 growth 2µM
Cc1ccc(Cl)cc1Nc1nn2c(=O)c3ccc(C(=O)Nc4ccc(F)cc4)cc3nc2s1	none
CCOC(=O)c1c(C)[nH]c(C)c1S(=O)(=O)N1CCCC(C(=O)NCc2ccc(C)cc2)C1 (centres undefined)	none
COC(=O)c1cc(NC(=O)c2cc3sccc3n2Cc2ccc(Cl)cc2)cc(C(=O)OC)c1	Pf Dd2 growth 11µM
CC(C)c1ccc(NC(=O)CN2C(=O)NC3(CCOCC3)C2=O)cc1	none
O=C(NCc1nnc2ccc(-c3ccccc3)nn12)c1ccco1	none
Cc1noc(-c2ccc(OC3CN(S(=O)(=O)c4c(C)nn(C)c4C)C3)cc2)n1	none
CCOC(=O)CNC(c1ccccc1)c1cc(Br)ccc1NC(=O)c1ccc(Cl)cc1 (centres undefined)	Pf Dd2 growth 4µM
COc1ccc2nc(C)cc(Nc3ccc(Cl)c(Cl)c3)c2c1	Pf Dd2 growth 1µM
COc1ccc(C(=O)N2CCC(N3C(=O)C(OC)C34CCOCC4)CC2)c(OC)n1 (centres undefined)	none
CC1CCCCN1C(=O)c1cnc(Cc2c(Cl)cccc2Cl)[nH]c1=O (centres undefined)	none
O=C(NCCc1noc(-c2ccccc2)n1)c1n[nH]c2ccccc12	none
O=C(Cn1c(=O)oc2ccccc21)N1CCC2(CC1)NCCc1c2[nH]c2ccccc12	Pf Dd2 growth 8.91µM
CCn1cc(CNC(=O)c2ccc(OC3CCN(S(=O)(=O)N(C)C)CC3)cc2)cn1	none
COc1ccc(-c2nn(-c3ccccc3)cc2CN2CCC(C#N)CC2)c(F)c1	Pf Dd2 growth 11µM
O=C1Nc2ccccc2C12CCN(Cc1ccsc1)CC2	none
Cc1ncsc1CN1CCCCCNC(=O)[C@@H]2CCC[C@@H]21	none
O=C(Cc1ccccn1)N1CCC(N2CCCCCC2=O)CC1	none
CC[C@H]1CN2CC[C@H]1C[C@@H]2CNC(=O)NC(C)C	none
CCc1cn[nH]c1C1CCCN(C(=O)c2ccc(Cn3nnnc3C)cc2)C1 (centres undefined)	none
COc1cc(CN2CCCC(COc3ccccc3C(=O)N3CCCC3)C2)ccc1O (centres undefined)	none
Cc1cccc(-c2nc3c4ccccc4nc(NCc4ccc(F)cc4)n3n2)c1	none
c1ccc2[nH]c(CCCn3ccnc3-c3cc4n(n3)CCCNC4)nc2c1	none
CCCSc1oc(-c2cccs2)nc1S(=O)(=O)c1ccc(C)cc1	none
N#Cc1ccc(CN2CCC3(CC2)COc2ccccc2NC3=O)cc1	Pf Dd2 growth 10µM
CC(=O)Nc1cc(-c2cc(C(=O)NCc3cc(C)on3)c3c(c2)N(C)CCO3)ccn1	Pf Dd2 growth 7.94µM
O=C(NCCCN1CCCC1=O)C1Cn2cccc2C(=O)N1Cc1ccccc1 (centres undefined)	none
Cc1cccc(C2N3CC4(C(C)C)CN2CC(C(C)C)(C3)C4=O)c1 (centres undefined)	none
Cc1noc(C)c1[S+](=O)([O-])N1CCn2ncc(C(=O)N3CCOCC3)c2C1	none
COc1cccc(CC(=O)N2CCC([C@H]3[C@@H](OC)C(=O)N3C(C)C)CC2)c1	none
COc1ccc(NC(=O)c2nc(-c3ccc(C)cc3)n3c2CCCCC3)c(OC)c1	none
O=C1N(Cc2ccc(F)cc2)CCCC12CCN(CC1CCCC1)C2 (centres undefined)	Pf Dd2 growth 4µM
COCCC(=O)N1CCCCCC1CN1CCOCC1 (centres undefined)	none
Cn1c(=O)c2c(-c3ccccc3Br)n(CCc3ccccc3)cc2n(C)c1=O	none
CCCn1cc(S(=O)(=O)c2cc(C)ccc2C)c(=O)c2cc(F)c(N3CCOCC3)cc21	none
COc1ccc(-c2noc(-c3nnn4c3COC(c3ccc(F)cc3)C4)n2)c(OC)c1 (centres undefined)	none
Cc1ccc(C(=O)N2CCC(n3c(=O)[nH]c4ccccc43)CC2)cc1	none
CC[C@H]1CN(S(=O)(=O)c2ccccc2)CC[C@H]1CC(=O)NCc1cccnc1	none
CC[C@@]1(C(=O)O)C[C@H](C(=O)NC(CO)CO)[C@H](c2ccc(OC)cc2)N1C	none
CC(C)CCN(C)Cc1ccc(F)cc1	none
O=C1C(N2CCN(S(=O)(=O)c3cccc(F)c3)CC2)CCN1Cc1cccnc1 (centres undefined)	none
O=C(Cc1cccc(F)c1)N1CCCC(c2nc(C3CCOCC3)no2)C1 (centres undefined)	none
